Experimental findings from PubChem BioAssay AID602262 (National Center for Advancing Translational Sciences (NCATS), 2012) are described below.

Unmarked numbers belong to inactive results. Calls follow the shape of the dose curve; as a rule, active = well fitted curve in the direction sought with a large enough effect; inactive = no such curve, though single readings can be large or run the other way.

A short description of the assay: qHTS Assay for Agonists of the Relaxin Receptor RXFP1: V1B SAR. The note with it: HEK293 V1B cells, cAMP TR-FRET, 30 min; series mostly up to 78.1 µM; activation: at the top concentration. From the text:
The relaxin hormone is involved in the variety of biological functions in normal tissues and diseases. The role of relaxin is well-established in female reproduction and parturition, mammary gland and endometrial development, maintenance of myometrial quiescence during pregnancy. Relaxin signaling through its G protein-coupled receptor (GPCR) RXFP1 results in ECM remodeling through regulation of collagen deposition, cell invasiveness, proliferation and overall tissue homeostasis. […] Recombinant human relaxin (rhRlx) is currently being tested in clinical trials as a protective agent in congestive heart failure, in treating severe preeclampsia, and as an anti-fibrotic agent in systemic sclerosis. Upon relaxin binding RXFP1 activation leads to the activation of adenylate cyclase (AC) via Gs. cAMP will activate PKA, which phosphorylates many signaling proteins. Thus, detection of cAMP increase is an easy and reliable indication of relaxin receptor activation. To screen for agonists of the relaxin receptor, a HEK293T cell line stably transfected with RXFP1 was used. RXFP1 activation was assayed by changes in cAMP levels as detected with a time-resolved fluorescence energy transfer (TR-FRET) cAMP detection kit. This assay measures activation of a cell expressing V1B, another GPCR targeted by relaxin, to determine the selectivity of compounds for RXFP1. NIH Chemical Genomics Center [NCGC] NIH Molecular Libraries Probe Production Centers Network [MLPCN] MLPCN Grant: R03 MH085705-01A1 Assay Submitter (PI): Alexander Agoulnik
This is a cell-based assay for cAMP second messenger response to screen for agonists of the RXFP2 receptor. The assay was conducted in the presence of a PDE4 inhibitor (Ro 20174). The cells were lysed and the cAMP levels were measured with a TR-FRET cAMP kit. Presence of cAMP in the cell lysate disrupts binding between the cryptate-labeled anti-cAMP and d2-labeled cAMP pair, leading to a decrease in the TR-FRET signal. Data were normalized to the controls for basal activity (buffer only) and 100% activity (29 nM porcine relaxin). The EC50 values were determined from concentration-response data modeled with the standard Hill equation 1536-well assay protocol for the HEK293 V1B cAMP assay: (1) Add 3 ul HEK293 RXFP2 cell culture. 2000 cells/well in DMEM/F12, 10% FBS, 1x Pen/Strep (dispensed offline with MultiDrop Combi). (2) Incubate 16-24 hr at 37C, 5% CO2. (3) Add 1 ul 400uM Ro20174 in DPBS, 0.05% BSA, 0.005% Tween 20. (3) Add 23 nl compounds in DMSO solution. Final concentration was 0.5 - 58 uM. (4) Incubate 30 min at 37C, 5% CO2. (5) Add 1 ul cAMP-d2 in lysis buffer (HTRF cAMP HiRange kit, CisBio). (6) Add 1 ul anti-cAMP antibody-cryptate in lysis buffer (HTRF cAMP HiRange kit, CisBio). (7) Incubate 30 min at room temperature. (6) Detect the assay plate in a ViewLux plate reader (PerkinElmer) with Ex=320 nm, Em1=615 nm and Em2=665 nm. Keywords: relaxin, RXFP1, RXFP2, G-protein coupled receptor, cAMP, agonist, high throughput screening, MLSMR, MLSCN, NIH Roadmap, qHTS and NCGC
On the technique in general: qHTS replaces the single test concentration by a dilution series.
As to `O=C(Nc1cccc(S(=O)(=O)C(F)(F)F)c1)c1ccccc1NC(=O)C1CCCCC1`, the “activation” value was -2.51%.

As for `O=C(Nc1ccccc1C(=O)Nc1cccc(C(F)(F)F)c1)c1cccnc1`, the “activation” value was -5.19%.

Turning to `COc1cccc(NC(=O)c2ccccc2NC(=O)C2CCCCC2)c1`, the “activation” value is -6.38%.

On to `Cc1ccc(NC(=O)c2ccccc2NC(=O)C2CCCCC2)cc1`, for which the “activation” value was 0.657%.

As for `O=C(Nc1ccccc1C(=O)Nc1cccc(C(F)(F)F)c1)c1ccccc1`, the “activation” value was 66.3%.

`O=C(Nc1ccc(C(F)(F)F)cc1)c1ccccc1NC(=O)C1CCCCC1`: the “activation” value is 2.37%.

As for `CCOc1ccccc1C(=O)NCCC(=O)Nc1cccc(S(=O)(=O)C(F)(F)F)c1`, the “activation” value was 3.4%.

As for `CC(C)Oc1ccccc1C(=O)Nc1ccccc1C(=O)Nc1cccc(S(=O)(=O)C(F)(F)F)c1`, the “activation” value is -0.72%.

Take `CCOc1ccccc1S(=O)(=O)Nc1ccccc1C(=O)Nc1cccc(S(=O)(=O)C(F)(F)F)c1`: the “activation” value was 4.37%.

As to `COc1ccccc1C(=O)N(C)c1ccccc1C(=O)Nc1cccc(C(F)(F)F)c1`, the “activation” value is -2.85%.

With `CC(C)Oc1ccccc1C(=O)Nc1ccccc1C(=O)Nc1cccc(C(F)(F)F)c1`, the “activation” value is -5.45%.

Take `COc1ccccc1C(=O)Nc1ccccc1C(=O)Nc1cccc(SC(F)(F)F)c1`: the “activation” value was -3.98%.

For the compound `CCSc1ccccc1C(=O)Nc1ccccc1C(=O)Nc1cccc(S(=O)(=O)C(F)(F)F)c1`, the “activation” value is -1.43%.

As for `O=C(Cc1ccccc1)Nc1ccccc1C(=O)Nc1cccc(C(F)(F)F)c1`, the “activation” value was -1.24%.

For `COCCNc1ccccc1C(=O)Nc1cccc(C(F)(F)F)c1`, the “activation” value was -6.16%.

As to `O=C(Nc1cccc(SC(F)(F)F)c1)c1ccccc1NC(=O)C1CCCCC1`, the “activation” value is 0.962%.

On to `CSc1cccc(NC(=O)c2ccccc2NC(=O)C2CCCCC2)c1`, for which the “activation” value is 3.22%.

As for `O=C(Nc1cccc(Br)c1)c1ccccc1NC(=O)C1CCCCC1`, the “activation” value was 1.94%.

For the compound `CCOc1ccccc1C(=O)Nc1ccncc1C(=O)Nc1cccc(S(=O)(=O)C(F)(F)F)c1`, the “activation” value is 4.28%.

With `CCOc1ccccc1C(=O)Nc1cnccc1C(=O)Nc1cccc(S(=O)(=O)C(F)(F)F)c1`, the “activation” value was 2.84%.

With `COc1ccccc1C(=O)Nc1ccccc1C(=O)Nc1cccc(C(F)(F)F)c1`, the “activation” value is -4.34%.

On to `O=C(Nc1cccc(C(F)(F)F)c1)c1ccccc1NC(=O)C1CCC1`, for which the “activation” value is 8.48%.

On to `O=C(Nc1cccc(S(=O)(=O)C(F)(F)F)c1)c1ccccc1NC(=O)c1ccccc1OCC(F)(F)F`, for which the “activation” value was 1.49%.

On to `O=C(NCc1cccc(C(F)(F)F)c1)c1ccccc1NC(=O)C1CCCCC1`, for which the “activation” value was -0.791%.

For `O=C(Nc1cccc(C(F)(F)F)c1)c1ccccc1NC(=O)C1CCCC1`, the “activation” value is -3.74%.

Turning to `COCCOc1ccccc1C(=O)Nc1cccc(C(F)(F)F)c1`, the “activation” value is -3.76%.
